Data on 46 compounds can be found in PMC4552634, “A New Set of Chemical Starting Points with Plasmodium falciparum Transmission-Blocking Potential for Antimalarial Drug Discovery” (PLoS ONE, 2015).

Among all 13,000 compounds or so, about 3,200 (25%) showed an effect of 50% or more. The list shows a part of the results.

For the assay, the system named is P. falciparum stage V gametocytes. More on the design: BacTiter-Glo ATP luminescence viability of purified stage V gametocytes in 384-well plates, per cent inhibition versus DMSO. The settings on record: 48 h, 5 µM; inhibitor.
Broadly, the % Inhibition is the relative decrease from the control value, in per cent. Consider `CS(=O)(=O)c1ccc2c(c1)CCN(CCC1CCC(NC(=O)C(=Cc3ccc(Cl)cc3Cl)c3ccc(-c4ccccc4)cc3)CC1)CC2` (stereo not drawn) [TCMDC-141426], for which the “% Inhibition” value was -11.75%.

Take `CCCNCc1ccc(-c2ccc(CN(C(=O)c3nn(-c4ccccc4)nc3C)C3CC3)cc2)nc1` [TCMDC-141550]: the “% Inhibition” value is 42.93%. To `CS(=O)(=O)c1ccc(OCCCN(Cc2ccccc2C(F)(F)F)c2ccc(C#N)c(C(F)(F)F)c2)cc1` [TCMDC-135467] belongs 19.91%; to `CN1CCN(CCCNc2ncc3c(-c4ccc(NC(=O)Nc5cc(C(F)(F)F)ccc5F)c(F)c4)nn(C)c3n2)CC1` [TCMDC-141611], 81.4%. The same measure for `C1=CN(Cc2ccccc2)C=CC1=C1C=Nc2ccccc21` [TCMDC-138319]: 1.652%.

As to `CCCCn1c(-c2ccco2)nc2c(c(=O)c3ccccc3n2C)c1=O` [TCMDC-124920], the “% Inhibition” value came out at 70.03%. To `CC(=O)N1N=C(c2ccc(Cl)cc2)Sc2c1nc(C1CCCCC1)n2C(C)=O` [TCMDC-125191] belongs 45.01%.

As for `O=C(Nc1ccc(C(F)(F)F)cc1)c1ccc(S(=O)(=O)NC2CCCN(CC3CCCCC3)C2)cc1` (stereo not shown) [TCMDC-133678], the “% Inhibition” value is recorded as 5.433%.

As to `CCOC(=O)c1ccc2nc(-c3ccc(C(=O)NCc4ccc(C(C)(C)C)cc4)cc3)[nH]c2c1` [TCMDC-140576], the “% Inhibition” value is on record as -8.95%. Consider `CC(=O)Nc1ncc(C(=O)Nc2cccc(-c3ccc(-c4nc5ccc(C(F)(F)F)cc5[nH]4)cc3)c2)s1` [TCMDC-136921], for which the “% Inhibition” value is -28%. The same measure for `CSc1ccc2ccccc2c1CNCCCCCCNCc1c(SC)ccc2ccccc12` [TCMDC-137758]: 72.82%. To `O=C(C=Cc1ccc(F)cc1)NC1CCC(CCN2CCc3ccc(-c4cnccn4)cc3CC2)CC1` (stereo not shown) [TCMDC-140328] belongs 0.8671%; to `CCc1c(CCNCCCCCCNCCc2ccc([N+](=O)[O-])cc2)ccc(OC)c1OC` [TCMDC-132066], 101.3%. In the case of `O=C(/C=C/c1ccc(Cl)c(Cl)c1)NCCCCCCN1CCN(C(=O)Nc2ccc(Cl)c(C(F)(F)F)c2)CC1` [TCMDC-135836], the “% Inhibition” value was found to be -47.93%. As for `Nc1nc(N)c2c(Oc3cccnc3)cccc2n1` [TCMDC-137990], the “% Inhibition” value is on record as -4.996%. To `Nc1c(-c2ccc(C(=O)NCCNCc3ccccc3)cc2)cnn1-c1ccc(C(F)(F)F)cc1` [TCMDC-136660] belongs 12.46%; to `O=C(Nc1ccc(Oc2ccccc2)cc1)N(Cc1ccc(-c2ccc(CN3CCNCC3)cc2)cc1)C1CCN(Cc2ccccc2)CC1` [TCMDC-139653], 106.3%; to `O=C(Nc1ccc2c(c1)CCN(C1CCC1)CC2)c1ccc(-n2ccnc2)cn1` [TCMDC-135973], 3.666%.

With `O=C(Nc1ccc(N2CCCCC2)c(Cl)c1)c1ccco1` [TCMDC-124392], the “% Inhibition” value came to 30.55%. The same measure for `COc1ccc(NC(=O)C2c3ccccc3C(=O)N(CC(C)C)C2c2cccs2)cc1OC` (stereo not drawn) [TCMDC-125289]: 95.75%; for `COc1cc(C(=O)NC2CCC(CN3CCC(c4c[nH]c5ccccc45)CC3)CC2)cc(Cl)n1` (stereo not shown) [TCMDC-139937]: 89.84%; for `Cc1noc(C)c1-c1cccc(CNCc2ccc(-c3ccc(-c4nc5cc(C(F)(F)F)ccc5[nH]4)cc3)cc2)c1.O=C(O)C(F)(F)F` [TCMDC-133058]: 15.98%. To `CC1CN(c2cnn(Cc3ccc(NC(=O)Nc4ccc(-c5ccccc5)cc4)cc3)c(=O)c2Cl)CC(C)N1` (stereo not shown) [TCMDC-141940] belongs 80.37%; to `CCOc1c(OC)ccc2c1CCN(CCN1CCC(CNC(=O)c3ccc(-c4ccc(C(F)(F)F)cc4)cc3)CC1)C2` [TCMDC-138806], 11.85%; to `COc1ccc(CCCCN2C(=O)C(c3ccccc3)(c3ccccc3)N=C2N)cc1` [TCMDC-136522], -62.46%.

`O=c1nc(C=Cc2ccc(Br)cc2)oc2ccccc12` [TCMDC-123878]: the “% Inhibition” value was 22.17%. To `CCNc1cc(C(=O)N[C@@H](Cc2ccccc2)[C@H](O)CNC2CC3CCC2C3)cc(N2CCCCS2(=O)=O)c1` (stereo partly drawn) [TCMDC-135107] belongs 91.01%; to `COc1cccc2c(NCCNc3ccnc4c(OC)cccc34)ccnc12` [TCMDC-137880], 30.12%; to `c1cc(CN2CCc3ccccc3CC2)cc(-c2c[nH]c3nc(NC4CCCC4)ncc23)c1` [TCMDC-133774], -80.37%. To `COc1ccc(NC(=O)[C@H](Cc2ccccc2)Nc2cc(C)nc(NCCN3CCCC3)n2)cc1` [TCMDC-134924] belongs 85.56%.

On to `O=C(Nc1ccc(-c2nc3ccccc3[nH]2)cc1)c1cncc(Br)c1` [TCMDC-123692], for which the “% Inhibition” value came to 2.548%.

`CCCCCN1CCC(NS(=O)(=O)c2cccc(C(=O)Nc3ccc(Cl)cc3)c2)CC1` [TCMDC-132806]: the “% Inhibition” value came to 32.08%.

In the case of `CCc1cn2c3c(cc(C(=O)N[C@@H](Cc4cc(F)cc(F)c4)[C@H](O)CNC4CCOCC4)cc13)N(C)S(=O)(=O)CC2` [TCMDC-135797], the “% Inhibition” value is listed as 26.1%. The same measure for `COc1cccc2cc(C(=O)N[C@@H](CC(C)C)C(=O)N[C@H](C=NN3CCCC3=O)Cc3ccccc3)oc12` [TCMDC-136091]: 20.05%; for `Cc1cc(CNC(=O)c2ccc(-c3ccc(-c4nc5cc(C(F)(F)F)ccc5[nH]4)s3)cc2)on1` [TCMDC-132481]: -11.54%; for `Cc1nc(N)nc(N)c1-c1ccc(Cl)cc1` [TCMDC-138984]: -0.9845%.

Regarding `COCCNCc1cccc(-c2cc3nccc(Nc4ccc(Oc5ccccc5)cc4)c3cc2Cl)c1` [TCMDC-138461], the “% Inhibition” value is on record as 14.84%. The same measure for `O=C(Nc1ccc(Cl)cc1)c1ccc(CN2CCCN(CC3CCCCC3)CC2)cc1` [TCMDC-136400]: -37.54%; for `CC(=O)Nc1ccc(CNC2Cc3ccc(-c4ccc(Cl)c(Cl)c4)cc3C2)cc1` (stereo not drawn) [TCMDC-133070]: 12.53%. Take `COc1ccc(OCc2ccccn2)c(C2CCN(CCCCNC(=O)c3ccc(NC(=O)c4ccc(Cl)cc4)cc3)CC2)c1` [TCMDC-138311]: the “% Inhibition” value is -15.54%. The same measure for `CC(=O)N1CCC(C(=O)Nc2ccc(-c3cccc(-c4nc5c(C)cccc5[nH]4)c3)cc2)CC1` [TCMDC-132167]: -9.717%. The same measure for `O=S(=O)(NCCCN1CCOCC1)c1ccc2nccc(Nc3ccc(Oc4ccccc4)cc3)c2c1` [TCMDC-138692]: -57.28%. As to `c1ccc2[nH]c(-c3ccc(-c4ccc(CN5CCC(N6CCCCC6)CC5)cc4)s3)nc2c1` [TCMDC-136787], the “% Inhibition” value was 26.44%.

Regarding `Cc1ccc(NC(=O)Nc2ccc(Cl)cc2)cc1-c1cccc(C(=O)Nc2ccc(F)cc2)c1` [TCMDC-133591], the “% Inhibition” value was -12.79%. The same measure for `CC(C)NC(C)(C)CN(Cc1ccc(-c2ccc(C(F)(F)F)cc2)cc1)C(=O)Cn1c(CCc2cccc(F)c2F)nc(=O)c2ccccc21` [TCMDC-141084]: 71.8%; for `N#Cc1cccc(COC(=O)C2=C(COc3ccccc3Cl)NC(=O)NC2c2c[nH]c3cnccc23)c1` (stereo not drawn) [TCMDC-136331]: 5.465%.
